Test [1] addresses Retinoic acid receptor RXR-alpha (Homo sapiens) (UniProt P19793). Briefly: ATG_RXRa_TRANS: Attagene TRANS-FACTORIAL HepG2 Assay for human Retinoid X Receptor alpha (RXRa) (AID 2283012; active means hit-call score of the fitted dose curve at least 0.9, where 1 is the maximum). In short, it runs like this:
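Measures exogenous chimeric NR-GAL4 activity in transfected HepG2 liver cells after 24 h of dosing. Induced reporter mRNA was detected by RT-PCR with capillary electrophoresis, and gain of signal was analysed against DMSO.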

The target of test [2] is human Retinoid X Receptor beta (RXRb), RXRB (gene 6257) (UniProt P28702). Briefly: ATG_RXRb_TRANS: Attagene TRANS-FACTORIAL HepG2 Assay for human Retinoid X Receptor beta (RXRb) (AID 2283013; active means hit-call score of the fitted dose curve at least 0.9, where 1 is the maximum). In short, it runs like this:
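Chimeric receptor-Gal4 activity was assessed in transiently transfected human HepG2 cells after 24 h exposure. Transcripts from GAL4-UAS reporters were quantified by fluorescent RT-PCR and capillary electrophoresis, with DMSO as negative control and baseline.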

For test [3], the target named is human Thyroid Receptor alpha (THRa1), THRA (gene 7067) (UniProt P10827). Description: ATG_THRa1_TRANS: Attagene TRANS-FACTORIAL HepG2 Assay for human Thyroid Receptor alpha (THRa1) (AID 2283014; active means hit-call score of the fitted dose curve at least 0.9, where 1 is the maximum). In short, it runs like this:
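Transcripts from GAL4-UAS-driven reporters, measured after 24 h compound exposure by RT-PCR plus capillary electrophoresis of 6-FAM-labeled fragments, were fitted for gain of signal relative to DMSO. Cells: transiently transfected HepG2 expressing NR-Gal4 chimeras.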

Read-out in test [4]: E-selectin (Homo sapiens) (UniProt P16581)
Briefly: BSK_3C_Eselectin: BioMAP Diversity Plus: 3C Assay for Eselectin Biomarker Activity (AID 2283015).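 On outcome: cell surface E-selectin protein quantified by ELISA 24 h after dosing.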 The note with it: primary human endothelial cells (HUVEC); actives raise or lower the signal. Put shortly: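 E-selectin ELISA readout, fitted bidirectionally relative to DMSO, taken 24 h post-dosing in HUVEC cultures of the 3C system. Overt cytotoxicity tracked with sulforhodamine B staining of parallel wells.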

Read-out in test [5]: Interleukin-1 alpha (IL1a), IL1A (gene 3552)
Description: BSK_BE3C_IL1a: BioMAP Diversity Plus: BE3C Assay for Interleukin-1 alpha (IL1a) Biomarker Activity (AID 2283016). The settings on record: primary human bronchial epithelial cells; actives raise or lower the signal. In short, it runs like this:
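Signal from IL-1a ELISA, taken 24 h after chemical dosing of human bronchial epithelial cells, is compared with DMSO as baseline using bidirectional curve fitting.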

Read-out in test [6]: Monocyte Chemoattractant Protein-1 (MCP1), CCL2 (gene 6347)
Description: BSK_3C_MCP1: BioMAP Diversity Plus: 3C Assay for Monocyte Chemoattractant Protein-1 (MCP1) Biomarker Activity (AID 2283017). The settings on record: primary human endothelial cells (HUVEC); actives raise or lower the signal. Put shortly:
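MCP-1 was measured by ELISA 24 h after dosing in primary HUVEC 3C cultures and fitted in both directions relative to DMSO; cytotoxicity was checked by SRB total-protein staining in parallel wells.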

Read-out in test [7]: Monocyte Chemoattractant Protein-1 (MCP1), CCL2 (gene 6347)
Briefly: BSK_4H_MCP1: BioMAP Diversity Plus: 4H Assay for Monocyte Chemoattractant Protein-1 (MCP1) Biomarker Activity (AID 2283018). The note with it: primary human endothelial cells (HUVEC); actives raise or lower the signal. In short, it runs like this:
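Endothelial cells from umbilical vein were treated with test chemical, then after 24 h MCP-1 levels were quantified by ELISA; endpoint values came from bidirectional fitting with DMSO as baseline of activity.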

Read-out in test [8]: Human Leukocyte Antigen - DR isotype (HLADR), HLA-DRA (gene 3122)
Description: BSK_3C_HLADR: BioMAP Diversity Plus: 3C Assay for Human Leukocyte Antigen - DR isotype (HLADR) Biomarker Activity (AID 2283019).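 On outcome: ELISA of cell-surface HLA-DR on HUVEC 24 h after dosing.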 The note with it: primary human endothelial cells (HUVEC); actives raise or lower the signal. In short, it runs like this: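 Bidirectional fitting against DMSO was applied to the HLA-DR ELISA signal from human umbilical vein endothelial cells, 24 h post-dose. Cytotoxicity came from parallel SRB total-protein staining; 3C proliferation was counted by SRB at 48 h.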

Read-out in test [9]: Interleukin-8 (IL8), CXCL8 (gene 3576)
Description: BSK_3C_IL8: BioMAP Diversity Plus: 3C Assay for Interleukin-8 (IL8) Biomarker Activity (AID 2283020). The note with it: primary human endothelial cells (HUVEC); actives raise or lower the signal. Put shortly: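 Endothelial primary cells of human umbilical vein origin are dosed with chemical; after 24 h the IL-8 biomarker is measured by ELISA, and concentration–response is fitted in both directions versus DMSO.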

Read-out in test [10]: Monokine induced gamma interferon (MIG), CXCL9 (gene 4283)
Briefly: BSK_3C_MIG: BioMAP Diversity Plus: 3C Assay for Monokine induced gamma interferon (MIG) Biomarker Activity (AID 2283021). The note with it: primary human endothelial cells (HUVEC); actives raise or lower the signal. Put shortly:
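Endothelial primary cells (human umbilical vein) are dosed with test chemical in the 3C system. MIG levels are measured by ELISA at 24 h and fitted in both directions relative to DMSO.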

Test [11] concerns the target human Vitamin D Receptor (VDR), VDR (gene 7421) (UniProt P11473). Briefly: ATG_VDR_TRANS: Attagene TRANS-FACTORIAL HepG2 Assay for human Vitamin D Receptor (VDR) (AID 2283022; active means hit-call score of the fitted dose curve at least 0.9, where 1 is the maximum). Put shortly: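 Transactivation by an exogenous VDR-Gal4 chimera in transiently transfected HepG2 cells was measured as reporter transcript level 24 hours after chemical treatment. RT-PCR products were analysed by capillary electrophoresis and fitted in the positive direction relative to DMSO.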

Test [12] can be described thus: BSK_3C_SRB: Viability Assessment in the BioMAP Diversity Plus: 3C Assay (AID 2283023).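 Further: fitted both ways against DMSO so a hit may be signal rise or drop.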 The settings on record: primary human endothelial cells (HUVEC). In short, it runs like this: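 Cytotoxicity readout in parallel HUVEC 3C cultures: after 24 h compound exposure, cells fixed with 10% TCA, stained with 0.1% SRB and read at 560 nm. Gain or loss relative to DMSO fitted.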

Read-out in test [13]: Matrix Metallopeptidase 1 (MMP1), MMP1 (gene 4312)
Briefly: BSK_BE3C_MMP1: BioMAP Diversity Plus: BE3C Assay for Matrix Metallopeptidase 1 (MMP1) Biomarker Activity (AID 2283024). The settings on record: primary human bronchial epithelial cells; actives raise or lower the signal. In short, it runs like this: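 MMP1 signal, measured by ELISA after a 24 h chemical exposure of human primary bronchial epithelial cells, is analysed with bidirectional fitting using DMSO as negative control.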

Test [14] can be described thus: BSK_3C_Vis: BioMAP Diversity Plus: 3C Assay for Morphology Visualization (AID 2283025).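 Further: fitted both ways so gain or loss versus DMSO counts.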 The settings on record: primary human endothelial cells (HUVEC). In short, it runs like this:
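Morphology read by light microscopy serves as a background control for the multiplexed 3C assay in human umbilical vein endothelial cells, taken 24 h after dosing, with DMSO as the negative control and bidirectional curve fitting.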

Read-out in test [15]: Pselectin, SELP (gene 6403)
Description: BSK_4H_Pselectin: BioMAP Diversity Plus: 4H Assay for Pselectin Biomarker Activity (AID 2283026). The settings on record: primary human endothelial cells (HUVEC); actives raise or lower the signal. Put shortly:
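Endothelial primary cells (human umbilical vein) are dosed, incubated 24 h, and assayed for surface P-selectin by ELISA; responses in either direction are fitted relative to the DMSO negative control.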

A short description of test [16]: BSK_4H_SRB: Viability Assessment in the BioMAP Diversity Plus: 4H Assay (AID 2283027).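 Further: cells exposed to compound for 24 h before staining.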 The note with it: primary human endothelial cells (HUVEC). In short, it runs like this: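 HUVEC, 24 h post-dose; 10% TCA fix, 0.1% SRB stain, A560 nm. Total protein = overt cytotoxicity, parallel to biomarker read. Bidirectional fit vs DMSO baseline.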
Test [17] can be described thus: BSK_BE3C_SRB: Viability Assessment in the BioMAP Diversity Plus: BE3C Assay (AID 2283028). The note with it: primary human bronchial epithelial cells. Put shortly:
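Cytotoxicity read-out: SRB (0.1%) staining of TCA-fixed (10%) human lung bronchial epithelial cells, absorbance 560 nm, 24 h post-dosing. Curves fitted both directions relative to DMSO.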

Read-out in test [18]: Thrombomodulin, THBD (gene 7056)
Description: BSK_3C_Thrombomodulin: BioMAP Diversity Plus: 3C Assay for Thrombomodulin Biomarker Activity (AID 2283029). The note with it: primary human endothelial cells (HUVEC); actives raise or lower the signal. In short, it runs like this:
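Endothelial cells from umbilical vein are dosed with test chemical and incubated 24 h. Thrombomodulin is then quantified by ELISA, with DMSO serving as negative control and activity baseline.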

The target in test [19] is human RAR-related Orphan Receptor gamma (RORg), RORC (gene 6097) (UniProt P51449). Description: ATG_RORg_TRANS: Attagene TRANS-FACTORIAL HepG2 Assay for human RAR-related Orphan Receptor gamma (RORg) (AID 2283011; active means hit-call score of the fitted dose curve at least 0.9, where 1 is the maximum). Put shortly: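 Reporter transcripts from a transfected RORg-GAL4 chimera in HepG2 cells were quantified 24 h after dosing by RT-PCR, 6-FAM labelling, HpaI digestion and capillary electrophoresis; increases over DMSO baseline were fitted.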
human RAR-related Orphan Receptor gamma (RORg), RORC (gene 6097), sequence (P51449 whole entry, looked up, the tested form may be a part): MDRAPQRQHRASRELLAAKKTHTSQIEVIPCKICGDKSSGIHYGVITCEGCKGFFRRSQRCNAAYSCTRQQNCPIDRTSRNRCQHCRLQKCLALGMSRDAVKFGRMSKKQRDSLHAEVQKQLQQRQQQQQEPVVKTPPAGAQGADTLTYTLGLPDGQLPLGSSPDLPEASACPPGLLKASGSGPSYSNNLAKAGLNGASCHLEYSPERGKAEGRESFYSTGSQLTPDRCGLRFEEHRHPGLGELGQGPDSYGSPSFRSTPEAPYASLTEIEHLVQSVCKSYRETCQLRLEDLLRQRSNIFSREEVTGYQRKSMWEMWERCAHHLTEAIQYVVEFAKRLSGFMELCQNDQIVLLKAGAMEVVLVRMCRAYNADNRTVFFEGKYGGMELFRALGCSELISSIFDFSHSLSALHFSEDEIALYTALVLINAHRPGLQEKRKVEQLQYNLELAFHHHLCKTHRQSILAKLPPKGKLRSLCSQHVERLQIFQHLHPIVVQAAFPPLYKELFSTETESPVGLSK

Inconclusive results are not listed. Active and inactive are the calls of the source. How the source made its calls, unless noted: active means hit-call score of the fitted dose curve at least 0.9, where 1 is the maximum; inactive means score below 0.9.

human Thyroid Receptor alpha (THRa1), THRA (gene 7067), sequence (P10827 whole entry, looked up, the tested form may be a part): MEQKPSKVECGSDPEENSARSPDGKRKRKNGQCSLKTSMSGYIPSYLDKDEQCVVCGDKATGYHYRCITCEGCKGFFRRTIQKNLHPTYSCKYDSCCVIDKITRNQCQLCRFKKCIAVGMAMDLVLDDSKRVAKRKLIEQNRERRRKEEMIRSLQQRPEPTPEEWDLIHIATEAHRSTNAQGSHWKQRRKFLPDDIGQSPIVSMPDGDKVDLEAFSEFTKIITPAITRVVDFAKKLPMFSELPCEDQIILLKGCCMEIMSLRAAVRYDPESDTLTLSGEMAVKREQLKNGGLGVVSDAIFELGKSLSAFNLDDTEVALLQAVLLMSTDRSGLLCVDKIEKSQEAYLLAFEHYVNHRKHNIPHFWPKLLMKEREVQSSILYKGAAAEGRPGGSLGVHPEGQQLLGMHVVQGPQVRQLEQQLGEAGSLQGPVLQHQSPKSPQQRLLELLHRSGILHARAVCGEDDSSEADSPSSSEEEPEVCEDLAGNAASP
human Retinoid X Receptor beta (RXRb), RXRB (gene 6257), sequence (P28702 whole entry, looked up, the tested form may be a part): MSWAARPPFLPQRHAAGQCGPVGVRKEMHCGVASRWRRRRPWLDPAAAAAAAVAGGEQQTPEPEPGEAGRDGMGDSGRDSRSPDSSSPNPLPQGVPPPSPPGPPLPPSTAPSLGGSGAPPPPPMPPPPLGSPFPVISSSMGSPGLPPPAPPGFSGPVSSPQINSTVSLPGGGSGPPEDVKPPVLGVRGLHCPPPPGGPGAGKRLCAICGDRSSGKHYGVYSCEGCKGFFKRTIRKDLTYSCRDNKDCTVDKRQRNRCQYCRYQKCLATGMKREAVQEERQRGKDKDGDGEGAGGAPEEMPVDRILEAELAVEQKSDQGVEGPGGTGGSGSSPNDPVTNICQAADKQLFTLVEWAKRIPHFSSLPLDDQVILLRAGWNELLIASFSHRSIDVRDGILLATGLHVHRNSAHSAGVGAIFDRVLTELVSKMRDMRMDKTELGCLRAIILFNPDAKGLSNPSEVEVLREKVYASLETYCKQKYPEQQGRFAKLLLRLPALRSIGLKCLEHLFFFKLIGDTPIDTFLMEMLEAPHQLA
Retinoic acid receptor RXR-alpha (Homo sapiens), sequence (P19793 whole entry, looked up, the tested form may be a part): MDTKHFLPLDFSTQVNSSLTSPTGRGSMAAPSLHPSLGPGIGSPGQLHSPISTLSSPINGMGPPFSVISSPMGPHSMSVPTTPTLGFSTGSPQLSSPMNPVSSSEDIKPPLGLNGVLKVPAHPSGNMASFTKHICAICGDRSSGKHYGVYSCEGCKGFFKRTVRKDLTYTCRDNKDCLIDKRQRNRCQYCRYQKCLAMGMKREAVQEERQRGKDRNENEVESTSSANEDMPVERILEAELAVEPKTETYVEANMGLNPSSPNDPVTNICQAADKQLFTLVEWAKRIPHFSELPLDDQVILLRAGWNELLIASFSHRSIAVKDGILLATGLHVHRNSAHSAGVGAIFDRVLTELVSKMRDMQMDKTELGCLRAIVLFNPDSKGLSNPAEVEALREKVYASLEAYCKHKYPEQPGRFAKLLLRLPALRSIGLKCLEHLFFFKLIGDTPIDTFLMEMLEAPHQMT
human Vitamin D Receptor (VDR), VDR (gene 7421), sequence (P11473 whole entry, looked up, the tested form may be a part): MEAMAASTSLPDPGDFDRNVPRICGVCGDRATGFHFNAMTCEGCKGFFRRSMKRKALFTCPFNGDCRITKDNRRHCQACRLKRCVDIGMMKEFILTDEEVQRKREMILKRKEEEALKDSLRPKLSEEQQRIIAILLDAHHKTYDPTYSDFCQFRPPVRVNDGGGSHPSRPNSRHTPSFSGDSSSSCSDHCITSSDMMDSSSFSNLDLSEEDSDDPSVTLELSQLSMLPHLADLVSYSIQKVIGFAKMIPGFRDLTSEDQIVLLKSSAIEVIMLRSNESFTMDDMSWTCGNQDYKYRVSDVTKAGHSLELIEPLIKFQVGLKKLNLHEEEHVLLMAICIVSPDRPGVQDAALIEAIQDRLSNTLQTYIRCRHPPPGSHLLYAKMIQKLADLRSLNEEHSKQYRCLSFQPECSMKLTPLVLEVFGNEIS
E-selectin (Homo sapiens), sequence (P16581 whole entry, looked up): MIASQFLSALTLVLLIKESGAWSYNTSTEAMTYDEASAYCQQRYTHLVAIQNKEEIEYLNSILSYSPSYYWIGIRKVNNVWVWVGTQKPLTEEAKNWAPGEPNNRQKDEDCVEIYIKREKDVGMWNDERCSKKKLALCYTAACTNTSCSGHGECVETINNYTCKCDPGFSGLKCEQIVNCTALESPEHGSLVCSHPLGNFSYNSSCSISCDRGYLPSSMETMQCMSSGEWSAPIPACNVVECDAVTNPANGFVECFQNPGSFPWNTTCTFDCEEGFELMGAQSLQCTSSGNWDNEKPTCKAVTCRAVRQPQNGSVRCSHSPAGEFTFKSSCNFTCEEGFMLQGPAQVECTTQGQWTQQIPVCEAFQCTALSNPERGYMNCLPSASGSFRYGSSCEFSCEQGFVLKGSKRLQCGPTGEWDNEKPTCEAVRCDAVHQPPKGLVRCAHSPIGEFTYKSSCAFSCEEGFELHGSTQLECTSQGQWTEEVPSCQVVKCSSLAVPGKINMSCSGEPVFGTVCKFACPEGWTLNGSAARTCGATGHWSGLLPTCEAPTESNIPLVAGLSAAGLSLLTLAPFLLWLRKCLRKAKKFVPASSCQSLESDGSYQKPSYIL

`CCCC1CCCC(=O)O1` (configuration not stated): the result in test [1], in test [2] and in test [3] was inactive.

Take `CC(CC=O)CC(C)(C)C` (configuration not stated): the compound was called inactive in test [1], in test [2] and in test [3].

As usually defined, the AC50 is the concentration giving half of the maximal activity seen. Turning to `COC(OC)(C(=O)c1ccccc1)c1ccccc1`, the result in test [1], in test [2], in [4], in [5], in test [6] and in test [8] was inactive. Further, the outcome in [10], in test [11], in test [12], in [13], in test [14] and in [15] was inactive. The outcome in test [16], in test [17] and in [18] was inactive. Besides, the AC50 in [7] and in test [9] was 0.016 µM (active) throughout.

On to `CCOC(=O)[C@H](O)[C@@H](O)C(=O)OCC`, for which the compound was called inactive in test [1], in test [2], in test [3] and in [11].

Consider `CC(=O)OCCc1ccccc1`, for which the outcome in [1], in test [2], in test [3] and in [11] was inactive.

On to `C=CC(=O)OCCCCCCCC(C)C`, for which the compound was called inactive in test [1], in [2], in test [6], in test [7], in test [8] and in test [9]. The outcome in test [10], in test [11], in [12], in test [13], in [14] and in test [15] was inactive. In addition, the outcome in test [16] and in test [17] was inactive. Also, the AC50 in test [4] was 20 µM (active); in [5], 0.719 µM (active); in test [18], 6.25 µM (active).

For the compound `O=C1c2ccccc2C(=O)c2cc(S(=O)(=O)O)ccc21`, the call in test [1] and in test [2] was inactive.

As to `O=C(O)/C=C/c1ccccc1`, the outcome in test [1], in test [3] and in test [11] was inactive. Also, the AC50 in test [2] is 121 µM (active).

For the compound `CCCCOC(=O)CCC(C)=O`, the result in test [1], in test [2], in test [3] and in test [11] was inactive.

Consider `CCOC(=O)/C=C\C(=O)OCC`, for which the result in test [19], in test [5], in test [6], in test [7], in [9] and in test [10] was inactive. The outcome in test [12], in test [13], in test [14], in test [15], in test [16] and in [17] was inactive. The outcome in test [18] was inactive. Moreover, the concentration at half-maximal activity (AC50) in [8] is 32.5 µM (active).

(Values after PubChem BioAssay (EPA / NIEHS).)
